SMILES strings stand for the structures. The whole screen tested about 310,000 compounds, of which about 3,900 (1.3%) were called active.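 The calls were made as follows: active = calcium-response B-score plate-corrected more than 3 library SD below zero, starting fluorescence within 5 deviations, no agonist response on first addition; inactive = the rest.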 The entries come from a sample that favours actives as a whole.

The values below come from PubChem BioAssay AID588676 (Johns Hopkins Ion Channel Center, 2011).

In the assay the target is Mas-related G-protein coupled receptor member X1 (Homo sapiens) (UniProt Q96LB2). The assay is described as follows: antagonists of human MrgX1 receptor, primary screen, HEK293 cells, Fluo-4 calcium flux (AID 588676).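 As to B-score: peak minus trough fluorescence over baseline after final BAM8-22 challenge near maximal dose.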 To be noted: Fluo-4, BAM8-22 antagonism, at 10 µM; hits give low values.
Sequence of Mas-related G-protein coupled receptor member X1 (Homo sapiens) (Q96LB2 whole entry, looked up): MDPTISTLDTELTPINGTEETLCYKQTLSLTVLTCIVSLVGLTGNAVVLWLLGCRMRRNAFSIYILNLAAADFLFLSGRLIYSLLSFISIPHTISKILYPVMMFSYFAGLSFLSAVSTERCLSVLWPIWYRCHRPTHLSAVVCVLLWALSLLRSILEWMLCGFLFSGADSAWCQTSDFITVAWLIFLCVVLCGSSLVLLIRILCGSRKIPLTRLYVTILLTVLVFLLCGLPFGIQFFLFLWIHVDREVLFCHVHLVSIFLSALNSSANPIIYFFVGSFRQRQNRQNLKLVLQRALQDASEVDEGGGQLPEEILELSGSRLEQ
For `COc1cc2c(cc1OC)C(C(C)C)=NC(C)(C)C2`, the B-score entry was “inactive”.

As for `CCOc1ccc(S(=O)(=O)Nc2ccc(C(=O)NCCCN3CCCC3=O)cc2)cc1`, the B-score was -9 (active). `CCOC(=O)C1C(=O)NC(N2CCN(c3ccccc3)CC2)=NC1c1ccco1` (centres undefined): the B-score result was “inactive”.

As to `Nc1[nH][nH]c(=O)c1N=Nc1ccc2c(c1)OCO2`, the B-score result was “inactive”.

Turning to `CCCCC1(C(=O)OCC)NC(c2ccc(O)cc2)C2C(=O)N(c3ccccc3)C(=O)C21` (centres undefined), the B-score entry was “inactive”.

On to `CC(Oc1ccc(F)cc1)C(=O)Nc1ccccc1C(=O)NC1CC1` (centres undefined), for which the B-score is -5.83 (active). In the case of `CCOC(=O)N1CCN(S(=O)(=O)c2ccc(OC)cc2)CC1` it was “inactive”; in that of `CN(C)C(=O)N=NC(=O)N(C)C`, “inactive”; in that of `O=C(/C(=C/c1cccc(Cl)c1)c1nc2ccccc2[nH]1)c1ccccc1`, “inactive”. In the case of `CN(c1cccc(NC(=O)c2ccc(CN3CCc4ccccc4C3)cc2)c1)S(C)(=O)=O` it was “inactive”; in that of `C=C(C)C1CC=C(C)/C(=N\NC(=O)CNc2ccccc2OC)C1` (centres undefined), -6.1 (active). In the case of `O=C(NC(=S)Nc1cccc(-c2ccc(CO)o2)c1)c1cccs1` it was “inactive”; in that of `CCOC(=O)c1c(C)nc(-c2ccccc2)nc1NC(=O)C(C)C`, “inactive”; in that of `COC(=O)c1ccc2ccccc2c1OC1OC(CO)C(O)C(O)C1NC(C)=O` (centres undefined), “inactive”.

On to `CC1(C)CC(=O)C=C(N2CCCC2)C1`, for which the B-score result was “inactive”. For `O=C(CN1CCSCC1)N/N=C/c1ccc(Cl)cc1`, the B-score result was “inactive”.

For `CN(c1cccc(NC(=O)Nc2ccc(Cl)cc2)c1)S(C)(=O)=O`, the B-score was -8.9 (active). `CCCCCCCCCCCCN1C(=O)CSC1c1cccnc1` (centres undefined): the B-score entry is “inactive”. In the case of `COc1cc(CCC(=O)N2CCN(c3ccccc3Cl)CC2)cc(OC)c1OC` it was “inactive”. In the case of `O=[N+]([O-])c1ccc(Oc2ccc(F)cc2Br)c2ccncc12` it was “inactive”. In the case of `CCc1nnc(NC(=O)CSc2nc3c(c(=O)n2-c2ccccc2OC)SCC3)s1` it was -5.85 (active). Take `O=C(Nc1cccnc1Cl)c1cc(-c2ccccc2O)on1`: the B-score entry is “inactive”. With `N/C(=N\OS(=O)(=O)c1cccc([N+](=O)[O-])c1)c1ccncc1`, the B-score entry is “inactive”. Regarding `CCN1C(=O)[C@@H]2[C@@H](c3ccc(-c4ccc(OC)cc4)c(OC)c3)N3CCC[C@@]3(C(=O)OC)[C@@H]2C1=O`, the B-score entry is “inactive”. In the case of `C/C(=N/O)c1ccc(N2C(=O)C3C4C=CC(C3C2=O)C2C3C(=O)N(c5ccc(/C(C)=N/O)cc5)C(=O)C3C42)cc1` (centres undefined) it was “inactive”. In the case of `CCOc1cc(-c2conc2N)cc(OCC)c1OCC` it was -6.9 (active).

On to `O=C(NC1CCCCC1)C1c2ccccc2C(=O)N1Cc1ccco1` (centres undefined), for which the B-score is -7.6 (active). In the case of `O=C(O)CCc1nc2cc(Cl)ccc2n(Cc2ccccc2)c1=O` it was “inactive”; in that of `Nc1nc(NCc2ccccc2)n(-c2ccccc2)n1`, “inactive”; in that of `Cc1cc(C)nc(N2CCC(C(=O)Nc3ccc4c(c3)OCCO4)CC2)n1`, “inactive”. In the case of `Cc1nccn1CCCNC(=O)CC1C(=O)NCCN1Cc1ccc(Cl)c(F)c1` (centres undefined) it was “inactive”. For the compound `Cc1cc(C)cc(NC(=S)NCCc2c[nH]c3ccccc23)c1`, the B-score was -5.78 (active). For the compound `O=C(COC(=O)Cn1cnc2ccccc21)Nc1cccc2c1C(=O)c1ccccc1C2=O`, the B-score result was “inactive”. In the case of `C=CCNC(=O)c1csc(-c2ccccc2)n1` it was -6.07 (active); in that of `Cn1nccc1C(=O)NC1CCCc2c1cnn2-c1ccccc1F` (centres undefined), “inactive”.

Consider `O=C(CSc1nnc(Cc2ccccc2)n1-c1ccccc1)N1CCOCC1`, for which the B-score result is “inactive”.

On to `O=Cc1ccc(OCc2cn3ccccc3n2)cc1`, for which the B-score result was “inactive”. Turning to `Clc1ccc(CSc2nnc3c(n2)[nH]c2ccccc23)cc1`, the B-score result is “inactive”. In the case of `COc1ccc(NC(=O)CCC(=O)N2CCN(S(=O)(=O)c3ccc(C)cc3)CC2)c(OC)c1` it was “inactive”; in that of `Cc1cc(C)n(CCNC(=O)CC2C(=O)NCCN2Cc2ccc(C)o2)n1` (centres undefined), -4.73 (active); in that of `COc1cc2c(cc1OC)C(Nc1ccc(S(N)(=O)=O)cc1)=NC(C)(C)C2`, “inactive”. As to `CCCOc1ccc(N2C(=O)CC(N(CCc3ccc(S(N)(=O)=O)cc3)C(C)=O)C2=O)cc1` (centres undefined), the B-score result is “inactive”. Take `O=C(CCN1C(=O)C2C3C=CC(C3)C2C1=O)Oc1ccc2ccccc2c1` (centres undefined): the B-score entry was “inactive”.

Regarding `O=C(Cn1ccc([N+](=O)[O-])n1)NCc1cccs1`, the B-score result was “inactive”. Consider `CS(=O)(=O)Nc1ccccc1N=C(c1ccccc1)c1ccccc1`, for which the B-score result is “inactive”. For the compound `CCN(C(=O)CSc1nnnn1-c1ccccc1OC)C1CCS(=O)(=O)C1` (centres undefined), the B-score result was “inactive”.

For the compound `CCCc1nnc(NC(=O)c2cc(OC)cc(OC)c2)s1`, the B-score entry is “inactive”. Take `CCCN1CC=C2C(C#N)=C(N)C(C#N)(C#N)C(c3cc(OC)ccc3OC)C2C1` (centres undefined): the B-score is -7.07 (active). Turning to `COc1ccc([N+](=O)[O-])cc1NC(=O)CCc1ccccc1`, the B-score result is “inactive”. In the case of `COC(=O)c1ccc(NC(=O)CSc2nncn2-c2cccnc2)cc1` it was “inactive”; in that of `O=C(c1ccc(Oc2ccc(Cl)cc2)c([N+](=O)[O-])c1)N1CCCC1`, “inactive”. In the case of `COc1ccc2c(c1)C(=O)Nc1cc(Cl)ccc1N2` it was “inactive”; in that of `CCCOc1ccc(Cc2c(Cl)nc(SC)nc2NC)cc1`, “inactive”. In the case of `Nc1ccc2nc3c(=O)[nH]c(=S)[nH]c3nc2c1` it was “inactive”; in that of `COc1ccc(CC(=O)NCc2nnc(SCC(=O)Nc3nccs3)n2C)cc1`, “inactive”; in that of `Cc1cccc(NC(=O)COc2ccccc2C)n1`, -4.62 (active).

With `CC1CCC(NC(=O)C2c3ccccc3C(=O)N2Cc2ccc3c(c2)OCO3)CC1` (centres undefined), the B-score result is “inactive”. In the case of `C/C(=N/N1CCN(Cc2cccc3ccccc23)CC1)c1cccnc1` it was “inactive”; in that of `Cc1ccc(C(=O)OC2=CC(=O)CC(C)(C)C2)cc1`, “inactive”. In the case of `CCOC(=O)CSc1ncc(-c2cccc(Cl)c2)cn1` it was “inactive”; in that of `O=C(NC1CCCC1)C(c1ccc(Cl)cc1)N(C(=O)c1csnn1)C1CC1` (centres undefined), “inactive”; in that of `Clc1ccc(Nc2nc(-c3cccs3)cs2)nc1`, “inactive”.

With `CCOc1ccccc1NC(=O)COc1ccc(S(=O)(=O)N2CCCC2)cc1`, the B-score result is “inactive”. In the case of `O=C(NCC(c1cccs1)N1CCOCC1)c1cc(Cl)ccc1[N+](=O)[O-]` (centres undefined) it was “inactive”. For the compound `COc1ccccc1C(=O)NNC(=O)CCN1C(=O)/C(=C\c2ccccc2)SC1=S`, the B-score entry was “inactive”. Turning to `FC(F)(F)c1cc(-c2ccco2)nc(NCc2ccc(Cl)cc2)n1`, the B-score entry was “inactive”. In the case of `COc1cccc2sc(N(CCCN(C)C)C(=O)CCS(=O)(=O)c3ccccc3)nc12` it was “inactive”; in that of `COc1ccc(C(=O)N2CCC(C(=O)Nc3cccc(C)c3)CC2)cc1OC`, “inactive”.

For the compound `COc1ccc(-c2nn(C)c(=O)c3ccccc23)cc1NC(=O)COc1ccccc1`, the B-score was -8.18 (active). Take `CCC(=O)N(C)C(c1ccccc1Cl)c1nnnn1-c1c(C)cccc1C` (centres undefined): the B-score result was “inactive”. In the case of `COc1ccc(C2(O)C(=O)Nc3ccccc32)cc1` (centres undefined) it was “inactive”; in that of `Nc1nc(NCC2CCCO2)nc(Nc2ccccc2F)c1[N+](=O)[O-]` (centres undefined), “inactive”. In the case of `O=C(/C=C/c1ccc(Cl)cc1Cl)NCc1ccco1` it was “inactive”. With `O=C(c1cc(-c2ccc(Cl)s2)nc2ccccc12)N1CCOCC1`, the B-score result is “inactive”. In the case of `COc1ccc(N2CCN(C(=O)c3cn(C)c4ccc(S(=O)(=O)N5CCOCC5)cc4c3=O)CC2)cc1` it was “inactive”; in that of `CCOC(=O)c1ccc(COC(=O)CCc2nc(-c3ccccc3)c(-c3ccccc3)o2)cc1`, “inactive”. In the case of `Cc1ccc(S(=O)(=O)N2CCN(C(=O)c3ccccc3-c3nc4ccccc4s3)CC2)c(C)c1` it was -4.66 (active); in that of `CCC(=O)NCc1cc(-c2nn(C)c(=O)c3ccccc23)ccc1OC`, “inactive”; in that of `COc1cc(CC(=O)N2CCC(n3nccc3NC(=O)C3CC3)CC2)cc(OC)c1OC`, “inactive”.

As to `COc1cc(SC#N)ccc1N=Cc1c(C)[nH]n(-c2ccc(C)cc2)c1=O`, the B-score entry is “inactive”.

As to `C/C(=N\NC(=O)Cc1ccc(F)cc1)c1ccc(F)cc1`, the B-score was -8.25 (active). In the case of `C[C@@H](NC(=O)[C@@H]1Cc2ccccc2CN1)C(=O)NC1CCCC1` it was “inactive”; in that of `O=C(C[C@H]1C(=O)N(c2ccc(F)c(F)c2)C[C@@H]1Cc1ccccc1)Nc1ccccc1`, “inactive”. As for `CCc1nnc(NC(=O)CSc2nnc(Cc3ccccc3)n2-c2ccc(OC)cc2)s1`, the B-score entry was “inactive”. For `Cc1nn(-c2ccccc2)c(C)c1NC(=O)CCl`, the B-score entry is “inactive”.

For `CC(C)Oc1ccc(C(CC(=O)N2CCOCC2)C(C)C)cc1` (centres undefined), the B-score entry was “inactive”. In the case of `Cc1ccc(S(=O)(=O)n2cccc2CO)cc1` it was “inactive”; in that of `CN(C)CCc1c[nH]c2ccc(Cn3cncn3)cc12`, “inactive”. In the case of `O=C(NC(=S)N1CCc2ccccc21)c1ccco1`, the B-score entry was “inactive”. On to `O=C(O)CSC(NC(=O)c1cccnc1)(C(F)(F)F)C(F)(F)F`, for which the B-score was -5.59 (active). In the case of `CCOC(=O)C1CCN(C(=O)CN2C(=O)c3cccnc3Oc3ccc(C)cc32)CC1` it was “inactive”; in that of `CCS(=O)(=O)N1Cc2ccccc2CC1C(=O)Nc1nc2ccc(F)cc2s1` (centres undefined), “inactive”; in that of `Cc1coc2c1c(C)cc1oc(=O)c(CC(=O)NCC(=O)N[C@H](C(=O)O)C(C)C)c(C)c12`, “inactive”.

Take `Cc1ccccc1NC(=O)CCOc1ccccc1`: the B-score entry is “inactive”. In the case of `C=CCSc1nsc(NC(=O)Nc2cccc(C(C)=O)c2)n1` it was “inactive”; in that of `O=C1CC(c2c(F)cccc2Cl)C(n2cncn2)C(O)=C1C1NCCc2ccccc21` (centres undefined), “inactive”; in that of `COc1cc(N2CCCC2)c(OC)cc1/C=C(/C#N)c1cccc(Br)c1`, -7.19 (active). On to `Cc1ccc(/C=N/NC(=S)Nc2cccc(S(=O)(=O)N(C)C)c2)o1`, for which the B-score result was “inactive”. As for `CCOc1ccc(C(C)=O)cc1COC(=O)CN1C(=O)NC2(CCCC2)C1=O`, the B-score entry was “inactive”. In the case of `CCOC(=O)CC1C(=O)NCCN1c1nc2c(C)cccn2c(=O)c1/C=C1\SC(=S)N(C(C)CC)C1=O` (centres undefined) it was “inactive”; in that of `CCN(CC)C(=O)CSc1nnc(CNc2ccc(F)cc2)n1Cc1ccco1`, “inactive”; in that of `Cc1cccn2c(=O)c(/C=C3\SC(=S)N(CC(C)C)C3=O)c(NCCCOC(C)C)nc12`, -11.6 (active). In the case of `CN(C)C(CNC(=O)Cc1ccc([N+](=O)[O-])cc1)c1ccccc1` (centres undefined) it was “inactive”; in that of `Nc1cc(OC(=O)c2ccccc2Br)nn1S(=O)(=O)c1ccccc1`, “inactive”.
